Experimental data from PubChem BioAssay AID1159580 (chemical genetic matrix, 2015).
The whole screen tested about 5,500 compounds, of which about 2,000 (36%) were called active. About 18% were inconclusive and are not listed. Rule as the data show it: active = normalized growth mostly below about 0.91 (no sharp cut-off); inconclusive = no clear call, values can overlap the other calls; inactive = mostly above about 0.92. Some of the results follow.

Test: chemical genetic growth profiling, strain panel (AID 1159580);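 also: tested at 20 µM; growth read once vehicle control cultures reached saturation at 30 °C; 1 = growth at the plate median or of vehicle wells; lower values mean less growth of the strain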
Conditions: S. cerevisiae deletion strains, growth OD

Measured: normalized growth

CC(N)=NCCCC[C@@H](N)C(=O)O
inactive: locus YAL013W, strain DEP1, stronger effect = lower value 1.01 | locus YAL040C, strain CLN3, stronger effect = lower value 0.998 | locus YCL061C, strain MRC1 (second series), stronger effect = lower value 1.01 | locus YDR150W, strain NUM1, stronger effect = lower value 1 | locus YDR363W, strain ESC2, stronger effect = lower value 1.01 | locus YER002W, strain NOP16, stronger effect = lower value 0.994 | locus YJR075W, strain HOC1, stronger effect = lower value 1 | locus YMR263W, strain SAP30, stronger effect = lower value 1.01 | locus YNL128W, strain TEP1, stronger effect = lower value 1.02 | locus YNL175C, strain NOP13, stronger effect = lower value 1 | locus YNL197C, strain WHI3, stronger effect = lower value 1.01 | locus YNL224C, strain SQS1, stronger effect = lower value 1.01 | locus YNL322C, strain KRE1, stronger effect = lower value 1.02 | locus YOR083W, strain WHI5 (second series), stronger effect = lower value 1.01 | locus YPL055C, strain LGE1, stronger effect = lower value 1
